This is an account of results in PubChem BioAssay.

Where “and” joins values, the source holds several entries; their conditions need not be identical. Identical values can stand only once. Results filed as inconclusive are left out. Where a structure was tested more than once in an assay, its records may differ in their call. Calls of active or inactive are those of the source. Unless noted, no cut-off is given here; in the data, nearly all actives have AC50 up to about 26 µM.

Experiment [1] addresses 6-phosphogluconate dehydrogenase, decarboxylating (Homo sapiens) (UniProt P52209). Description: inhibition of human phosphogluconate dehydrogenase – biochemical, recombinant enzyme, NADPH absorbance, primary screen (AID 1159550;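 active = at least 20% inhibition of 6-phosphogluconate dehydrogenase activity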). Particulars: recombinant 6PGD, NADPH absorbance 341 nm; at 10 µM; stronger effect = higher value.
Experiment [2] concerns Aerobactin synthetase IucA (Klebsiella pneumoniae). As to the kind of experiment: inhibition of K. pneumoniae IucA enzyme – biochemical, Tocris library, absorbance (AID 1345561; call rule not given here;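 note: 100% = enzyme without compound and 0% = no enzyme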). The settings on record: purified IucA enzyme assay, absorbance (OD) read-out; stronger effect = lower value;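 tested at 8 µM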.
A short description of experiment [3]: viability loss with induced miR-34 in A549 – imaging, A549 dox-inducible miR-34, nuclei and caspase counts, primary screen (AID 1347080;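 active = compounds whose cell count with miR-34 switched on is under 0.7 times the count with it off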). The settings on record: A549 miR-34 inducible, Hoechst nuclei count, 48 h.
Experiment [4] can be described thus: galactose survival enhancers in mitochondrial complex I cybrids – cell-based, galactose medium, ATP luminescence, primary screen (AID 1645843;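 active = z-score of at least 1.8 in each of two replicates, scored against plate mean and spread of sample wells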;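 note: positive z means more ATP and so rescue of galactose-driven cybrid death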). The settings on record: complex I mutant cybrid cells, 72 h, stronger effect = higher value.
Experiment [5] can be described thus: P. berghei load reduction in hepatocytes – cell-based, HepG2, luciferase luminescence, HepG2 viability, primary screen (AID 624349; in the data active = parasite load remaining mostly below about 12%, no sharp cut-off; inactive = mostly above about 10%;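 note: 100% = mean of DMSO negative control wells on the same plate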). Particulars: P. berghei liver stage in HepG2, luciferase luminescence, concentration not given here; parasite load remaining: stronger effect = lower value; viability: measured here: HepG2 viability without parasites.
Experiment [6] in a line: viability loss in pontine glioma line – cell-based, SU-DIPG-XVII, MIPE5.0, CellTiter-Glo, qHTS, dose response (AID 1347060).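 For AC50: cells exposed to compound for 48 hours before viability readout.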 Particulars: CellTiter-Glo ATP luminescence. In general terms: ATP-based viability assays read luminescence as a measure of living cells.
Experiment [7] in a line: viability loss in pontine glioma line – cell-based, SU-DIPG-XIII, MIPE4.0, CellTiter-Glo, qHTS, dose response (AID 1347061; cut-off not given, nearly all actives have AC50 up to about 37 µM;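 note: cells exposed to compound for 48 hours before readout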). Particulars: CellTiter-Glo ATP luminescence.
Experiment [8] is described as follows: viability loss in pontine glioma line – cell-based, SU-DIPG-IV, MIPE4.0, CellTiter-Glo, qHTS, dose response (AID 1347063; cut-off not given, nearly all actives have AC50 up to about 30 µM;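 note: compound exposure lasted 48 hours before the viability readout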). The settings on record: CellTiter-Glo ATP luminescence.
Experiment [9] in a line: viability loss in pontine glioma line – cell-based, SU-DIPG-XIII, MIPE5.0, CellTiter-Glo, qHTS, dose response (AID 1347064; cut-off not given, nearly all actives have AC50 up to about 23 µM;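 for AC50: cells exposed to compound for 48 hours before the viability read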). Particulars: CellTiter-Glo ATP luminescence.
Experiment [10] is described as follows: viability loss in pontine glioma line – cell-based, SU-DIPG-XXV, MIPE5.0, CellTiter-Glo, qHTS, dose response (AID 1347065).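 Note: cells exposed to compound for 48 hours before ATP readout.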 The settings on record: CellTiter-Glo ATP luminescence.
Experiment [11] is described as follows: growth inhibition of DIPG cells – cell-based, MIPE4.0 library, CellTiter-Glo luminescence, qHTS (AID 1347066; cut-off not given, nearly all actives have AC50 up to about 30 µM;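 note: cells exposed to compound for 48 hours before readout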). Particulars: SU-DIPG-VI viability, CellTiter-Glo ATP luminescence.
A short description of experiment [12]: JHH-DIPG-1 glioma cell viability, MIPE5.0 library, CellTiter-Glo luminescence, qHTS (AID 1347067).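 Note: cells exposed to compound for 48 hours before readout.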 Particulars: JHH-DIPG-1 glioma viability, CellTiter-Glo ATP luminescence.
Experiment [13] in a line: growth inhibition of DIPG cells – cell-based, MIPE5.0 library, qHTS (AID 1347068; cut-off not given, nearly all actives have IC50 up to about 30 µM;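 for IC50: cells exposed to compound for 48 hours before viability readout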). Particulars: SU-DIPG-XXV viability. For orientation: Quantitative high-throughput screening tests each substance at several concentrations.
A short description of experiment [14]: MELAS cybrid and Rieske KO viability enhancers – cell-based, MELAS cybrids, Rieske KO mouse fibroblasts, CellTiter-Glo, primary screen (AID 1508586;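 active = mean z-score across replicates of 1.96 or higher in either the MELAS or the Rieske mutant cell line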;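 note: z relative to plate mean and SD of compound and empty wells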). The settings on record: low glucose.
In experiment [15] the target is Mitogen-activated protein kinase 7 (Homo sapiens) (UniProt Q13164). Description: Gal4-ERK5 driven luciferase induction – cell-based, HTS, primary screen (AID 1508626;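 active = luciferase signal above three times the same-plate solvent-only control wells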;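 note: luciferase driven by Gal4-ERK5 fusion binding five Gal4 sites before minimal TATA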). The settings on record: HeLa Gal4-ERK5 transactivation, 18 h, at 5 µM, stronger effect = higher value.
Experiment [16] is described as follows: viability loss in pontine glioma line – cell-based, JHH-DIPG-1, MIPE4.0, CellTiter-Glo, qHTS, dose response (AID 1347062; cut-off not given, nearly all actives have AC50 up to about 27 µM). The settings on record: JHH-DIPG-1 viability, CellTiter-Glo ATP luminescence.
Experiment [17] has as its target NAD(+) hydrolase SARM1 (Homo sapiens) (UniProt Q6SZW1). As to the kind of experiment: blocking NAD cleavage by SARM1 SAM-TIR – cell lysate, NAD-Glo luminescence (AID 1508614;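 active = compound whose remaining NAD level is above about 45 nM, limit read from the data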;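 note: higher remaining NAD means stronger inhibition of SARM1 NADase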). The settings on record: SAM-TIR HEK293T lysate NADase, at 1 µM, stronger effect = higher value.
The nature of experiment [18]: compounds altering viability of human ES cells (AID 493140; call rule not given here;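 note: cells exposed to compounds for four days before counting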). The settings on record: human embryonic stem cell survival screen; stronger effect = higher value.
Setting [19] is: stronger effect = lower value, cell number ratio, induced over uninduced.
Setting [20] is: measured here: relative caspase fold change +Dox/-Dox.
Setting [21] is: measured here: total cells with miR-34 induction, stronger effect = lower value.
The mark [22] stands for this setting: measured here: total cells without miR-34 induction.
Setting [23] is: MELAS cybrid survival, CellTiter-Glo 48 h, stronger effect = higher value.
[24] abbreviates: Rieske KO mouse fibroblast survival, CellTiter-Glo 72 h.

Sequence of 6-phosphogluconate dehydrogenase, decarboxylating (Homo sapiens) (P52209 whole entry, looked up): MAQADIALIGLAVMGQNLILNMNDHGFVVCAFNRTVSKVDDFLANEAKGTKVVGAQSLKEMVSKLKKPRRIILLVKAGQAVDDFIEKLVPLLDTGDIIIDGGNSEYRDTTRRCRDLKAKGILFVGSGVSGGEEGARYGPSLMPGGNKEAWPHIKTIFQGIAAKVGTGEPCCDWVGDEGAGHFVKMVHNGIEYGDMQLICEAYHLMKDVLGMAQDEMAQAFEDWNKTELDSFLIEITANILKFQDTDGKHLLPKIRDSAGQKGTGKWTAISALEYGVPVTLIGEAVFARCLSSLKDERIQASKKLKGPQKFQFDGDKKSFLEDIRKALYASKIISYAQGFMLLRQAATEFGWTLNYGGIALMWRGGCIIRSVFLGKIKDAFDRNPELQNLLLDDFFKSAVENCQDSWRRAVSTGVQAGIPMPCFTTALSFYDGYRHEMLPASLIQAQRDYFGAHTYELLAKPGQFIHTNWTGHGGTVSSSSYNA
Sequence of Mitogen-activated protein kinase 7 (Homo sapiens) (Q13164 whole entry, looked up, the tested form may be a part): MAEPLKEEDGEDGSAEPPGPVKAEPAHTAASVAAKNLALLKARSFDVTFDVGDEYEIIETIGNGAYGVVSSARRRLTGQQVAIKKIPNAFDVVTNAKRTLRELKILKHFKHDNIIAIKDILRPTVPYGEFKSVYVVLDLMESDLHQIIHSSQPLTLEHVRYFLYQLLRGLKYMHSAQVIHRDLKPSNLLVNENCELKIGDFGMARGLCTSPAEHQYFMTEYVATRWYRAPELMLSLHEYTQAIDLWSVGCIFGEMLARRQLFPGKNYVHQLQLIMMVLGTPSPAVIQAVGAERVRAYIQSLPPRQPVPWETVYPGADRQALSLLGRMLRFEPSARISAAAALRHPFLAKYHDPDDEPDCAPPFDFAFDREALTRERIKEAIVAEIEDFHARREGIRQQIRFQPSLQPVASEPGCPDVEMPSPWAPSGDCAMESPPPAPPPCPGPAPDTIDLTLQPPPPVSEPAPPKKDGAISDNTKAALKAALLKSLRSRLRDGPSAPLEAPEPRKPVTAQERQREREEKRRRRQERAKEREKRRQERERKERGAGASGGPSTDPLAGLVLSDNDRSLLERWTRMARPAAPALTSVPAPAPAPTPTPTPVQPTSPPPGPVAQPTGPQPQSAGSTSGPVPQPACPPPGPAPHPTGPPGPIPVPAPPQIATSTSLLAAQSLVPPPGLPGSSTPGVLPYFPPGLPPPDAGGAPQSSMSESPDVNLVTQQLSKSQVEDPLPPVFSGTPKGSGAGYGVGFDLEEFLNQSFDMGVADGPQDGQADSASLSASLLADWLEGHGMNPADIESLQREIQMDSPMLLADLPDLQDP
Sequence of NAD(+) hydrolase SARM1 (Homo sapiens) (Q6SZW1 whole entry, looked up): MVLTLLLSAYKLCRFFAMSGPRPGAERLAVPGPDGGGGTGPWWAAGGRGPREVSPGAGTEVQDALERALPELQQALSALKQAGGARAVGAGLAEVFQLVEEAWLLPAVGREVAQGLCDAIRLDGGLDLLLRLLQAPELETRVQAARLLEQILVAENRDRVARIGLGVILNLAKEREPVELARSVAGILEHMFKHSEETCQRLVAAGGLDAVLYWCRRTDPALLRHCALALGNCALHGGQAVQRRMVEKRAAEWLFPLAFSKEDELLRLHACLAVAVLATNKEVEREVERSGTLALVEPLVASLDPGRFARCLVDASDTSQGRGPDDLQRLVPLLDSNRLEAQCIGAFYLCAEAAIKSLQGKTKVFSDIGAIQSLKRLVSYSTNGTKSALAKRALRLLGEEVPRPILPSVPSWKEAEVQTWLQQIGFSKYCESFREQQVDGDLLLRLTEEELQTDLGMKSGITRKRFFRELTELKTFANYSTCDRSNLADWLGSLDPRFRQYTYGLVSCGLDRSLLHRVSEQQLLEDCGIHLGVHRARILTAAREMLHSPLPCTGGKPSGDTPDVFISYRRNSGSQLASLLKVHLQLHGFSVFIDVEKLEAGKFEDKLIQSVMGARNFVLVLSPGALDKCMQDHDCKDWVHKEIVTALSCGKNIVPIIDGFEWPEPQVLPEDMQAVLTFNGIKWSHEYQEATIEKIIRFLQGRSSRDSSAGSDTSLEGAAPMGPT

For the compound `O=C(O)Cc1nn(Cc2ccc(Br)cc2F)c(=O)c2ccccc12`, the inhibition in [1] is 11.5% (inactive). Besides, the remaining activity in experiment [2] is 92.7% (inactive). The fold change in experiment [3] (setting [19]) is 0.972 (inactive); in [3] (setting [20]), 0.601. Moreover, the cell count in experiment [3] (setting [21]) worked out at 8710; in [3] (setting [22]), 8960. Further, in experiment [4], the z-score was 0.945 (inactive).

On to `COc1ccc([C@@H]2CC(=O)c3c(O)cc(O[C@@H]4O[C@H](CO[C@@H]5O[C@@H](C)[C@H](O)[C@@H](O)[C@H]5O)[C@@H](O)[C@H](O)[C@H]4O)cc3O2)cc1O`, for which the parasite load remaining in [5] is 169% (inactive). The viability in experiment [5] is 116%. For the same compound, in [1], the inhibition was 1.33% (inactive). In addition, the result in experiment [6], in [8], in experiment [9], in experiment [10], in experiment [11] and in experiment [12] was inactive. Also, the result in experiment [13] was inactive. Moreover, in experiment [7], the AC50 is 14.8 µM (active). Besides, the fold change in experiment [3] (setting [19]) is 0.851 (inactive); in [3] (setting [20]), 2.5. In addition, the values for the cell count in [3] (setting [21]) and in experiment [3] (setting [22]) were 8600 and 10100, respectively. The z-score in [14] (setting [23]) was -0.52 (inactive); in experiment [14] (setting [24]), -0.165. For the same compound, the luciferase signal in [15] was 88 AU (inactive).

For `CCC[C@@H]1C[C@@H](C(=O)N[C@@H]([C@H]2O[C@H](SC)[C@H](O)[C@@H](O)[C@H]2O)[C@@H](C)O)N(C)C1`, the parasite load remaining in experiment [5] is 63.5% (inactive). The viability in [5] is 128%. Also, the inhibition in experiment [1] was -15.1% (inactive). In addition, the call in [7], in experiment [16] and in experiment [8] was inactive. The values for the fold change in experiment [3] (setting [19]) and in [3] (setting [20]) were 0.837 (inactive) and 1.35, respectively. Besides, the results for the cell count in experiment [3] (setting [21]) and in experiment [3] (setting [22]) were 8810 and 10500, respectively. Further, the z-score in experiment [14] (setting [23]) was 0.52 (inactive) and 0.4 (inactive); in experiment [14] (setting [24]), -0.069 and -0.671; in [4], -0.14 (inactive). For the same compound, in experiment [17], the remaining NAD was 10 nM (inactive). For the same compound, the luciferase signal in experiment [15] is 64 AU (inactive).

Turning to `C=C(C)[C@@H]1CC[C@]2(C(=O)O)CC[C@]3(C)[C@H](CC[C@@H]4[C@@]5(C)CC[C@H](O)C(C)(C)[C@@H]5CC[C@]43C)[C@@H]12`, the survival in experiment [18] was 9.75 (inactive). Further, the parasite load remaining in experiment [5] was -8.09% (active) and 64% (inactive). Also, in [5], the viability was 99.2% and 78.2%. The inhibition in experiment [1] is 0.445% (inactive). The half-maximal activity concentration (AC50) in [6] is 20.9 µM (active); in experiment [10] it was 14.8 µM (active). Further, the compound was called inactive in experiment [7], in [16], in experiment [8], in experiment [11], in experiment [12] and in experiment [13]. Also, the fold change is 0.792 (inactive) and 1.12 (inactive) in experiment [3] (setting [19]); 1.41 and 0.964 in experiment [3] (setting [20]). In addition, the cell count is 5780 and 2010 in [3] (setting [21]); 7300 and 1790 in [3] (setting [22]). For the same compound, the luciferase signal in [15] is 64 AU (inactive).

In the case of `C=C1CC[C@@H]2[C@](C)(CO)[C@H](O)CC[C@@]2(C)[C@@H]1C/C=C1/C(=O)OC[C@H]1O`, the inhibition in experiment [1] is -4.69% (inactive). Moreover, the concentration at half-maximal activity (AC50) in experiment [6] was 16.6 µM (active); in experiment [9], 20.9 µM (active); in experiment [10], 11.8 µM (active); in experiment [12], 14.8 µM (active). The IC50 in [13] is 20.9 µM (active). Besides, the luciferase signal in [15] was 176 AU (active).

With `O=C1c2c(O)cccc2[C@H]([C@@H]2O[C@H](CO)[C@@H](O)[C@H](O)[C@H]2O)c2cc(CO)cc(O)c21`, the inhibition in experiment [1] is -1.53% (inactive). Also, the outcome in [7], in experiment [16] and in [11] was inactive. The remaining NAD in [17] was 10 nM (inactive). Moreover, the luciferase signal in experiment [15] was 44 AU (inactive).

A word on the inhibition: it is the drop in the measured response relative to a control, in per cent. In general, remaining activity refers to the share of the control activity or signal that is left under treatment. What is called viability is a read-out of living cells in per cent, often relative to untreated cells. Usually AC50 stands for the midpoint of the concentration-response curve, whichever way the signal moves. By IC50 is commonly meant the concentration that gives 50% inhibition.
